The record followed here is PubChem BioAssay (NCATS).

Records with an inconclusive call do not appear. Entries that show only a call come without a potency. Activity calls are given as the source filed them. Calls follow the shape of the dose curve; as a rule, active = well fitted inhibition curve with a large enough effect; inconclusive = small, poorly fitted or top-dose-only effect; inactive = flat fitted curve, though single readings scatter.
Potency is read from the fitted curve at half-maximal effect.

Voltage-gated inwardly rectifying potassium channel KCNH2 (Homo sapiens), sequence (Q12809 whole entry, looked up): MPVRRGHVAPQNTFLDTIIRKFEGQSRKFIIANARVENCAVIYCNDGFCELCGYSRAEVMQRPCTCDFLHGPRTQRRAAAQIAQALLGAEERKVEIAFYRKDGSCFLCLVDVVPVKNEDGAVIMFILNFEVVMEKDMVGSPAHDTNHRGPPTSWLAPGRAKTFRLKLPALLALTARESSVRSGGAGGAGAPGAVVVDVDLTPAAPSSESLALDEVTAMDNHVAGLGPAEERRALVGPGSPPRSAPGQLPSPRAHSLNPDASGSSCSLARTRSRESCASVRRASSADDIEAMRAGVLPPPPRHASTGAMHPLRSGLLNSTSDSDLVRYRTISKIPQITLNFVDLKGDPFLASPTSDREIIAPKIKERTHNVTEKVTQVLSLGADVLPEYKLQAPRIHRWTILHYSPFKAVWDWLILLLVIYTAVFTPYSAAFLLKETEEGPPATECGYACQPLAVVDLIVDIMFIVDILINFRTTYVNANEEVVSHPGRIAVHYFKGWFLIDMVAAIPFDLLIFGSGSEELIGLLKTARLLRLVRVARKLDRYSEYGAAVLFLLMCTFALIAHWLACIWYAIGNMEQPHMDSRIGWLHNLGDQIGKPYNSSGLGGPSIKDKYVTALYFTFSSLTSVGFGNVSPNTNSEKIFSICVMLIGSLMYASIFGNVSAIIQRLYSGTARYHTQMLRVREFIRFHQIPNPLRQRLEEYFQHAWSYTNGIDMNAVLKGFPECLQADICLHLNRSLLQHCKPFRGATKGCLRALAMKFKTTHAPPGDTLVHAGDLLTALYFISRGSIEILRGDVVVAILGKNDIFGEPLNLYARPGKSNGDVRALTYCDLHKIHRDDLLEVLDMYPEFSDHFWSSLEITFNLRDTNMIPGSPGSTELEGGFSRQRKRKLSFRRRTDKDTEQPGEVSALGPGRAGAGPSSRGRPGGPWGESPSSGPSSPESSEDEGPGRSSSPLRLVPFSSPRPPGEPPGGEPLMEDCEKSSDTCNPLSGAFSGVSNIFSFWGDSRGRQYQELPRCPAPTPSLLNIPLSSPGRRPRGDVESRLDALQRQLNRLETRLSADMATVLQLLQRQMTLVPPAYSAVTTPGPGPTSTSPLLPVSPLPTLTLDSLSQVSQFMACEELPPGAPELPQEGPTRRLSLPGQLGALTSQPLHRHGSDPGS

This experiment addresses Voltage-gated inwardly rectifying potassium channel KCNH2 (Homo sapiens) (UniProt Q12809). As to the kind of experiment: qHTS Assay for Small Molecule Inhibitors of the Human hERG Channel Activity (AID 588834).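 Also: lower thallium flux fluorescence means stronger hERG block; nearly all actives have a fitted effect of over 50% in size.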 The following applies: U2OS BacMam hERG, FluxOR thallium flux fluorescence; series mostly up to 46.1 µM. The gist of the method: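 Measured: FluxOR fluorescence after thallium stimulation in U2OS cells transduced with hERG by baculovirus. Compounds pre-incubated around 10 min; medium Opti-MEM with 2% FCS. AC50 from Hill equation.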
On the technique in general: qHTS replaces the single test concentration by a dilution series.
For `CCCCCCCCCCCCCCCCCC(=O)OCC(O)CO` (stereo not given), the Potency result is “inactive”.
The same measure for `CC(=O)OCC(=O)NCCCOc1cccc(CN2CCCCC2)c1`: “inactive”.
For the molecule `C#C[C@]1(O)CC[C@H]2[C@@H]3CCc4cc(OC5CCCC5)ccc4[C@H]3CC[C@@]21C`, the Potency entry was “inactive”.
`COc1cc(-c2ccc(=O)[nH]n2)ccc1OC(F)F`: the Potency result is “inactive”.
The same measure for `Cc1c(C(N)=O)cc([N+](=O)[O-])cc1[N+](=O)[O-]`: “inactive”.
As for `CCN(CC)CCNC(=O)COc1ccc(Cl)cc1`, the Potency is 14.1 µM (active).
As for `CCCCCC=CCC=CCCCCCCCC(=O)OCC`, the Potency result was “inactive”.
For `COc1c2occc2c(OC)c2c(=O)cc(C)oc12`, the Potency entry was “inactive”.
Turning to `Cc1c(F)c(N2CCNC(C)C2)cc2c1c(=O)c(C(=O)O)cn2C1CC1` (stereo not given), the Potency result is “inactive”.
Take `c1ccc(CNCCNCc2ccccc2)cc1`: the Potency result is “inactive”.
As for `CCCCOc1ccc(C(=O)CCN2CCCCC2)cc1`, the Potency was 10 µM (active).
As for `COc1ccc(CN2CCN(C(c3ccc(F)cc3)c3ccc(F)cc3)CC2)c(OC)c1OC`, the Potency was 1.12 µM (active).
In the case of `CN1C(CCl)Nc2cc(Cl)c(S(N)(=O)=O)cc2S1(=O)=O` (stereo not given), the Potency entry is “inactive”.
The same measure for `CCC(C(=O)OCCN(CC)CC)c1ccccc1` (stereo not given): “inactive”; for `Oc1ccc(Cl)c2cccnc12`: “inactive”.
For the molecule `O=C(O)CNC(=O)c1ccccc1`, the Potency result was “inactive”.
For the molecule `CCOC(=O)OC(C)OC1=C(C(=O)Nc2ccccn2)N(C)S(=O)(=O)c2ccccc21` (stereo not given), the Potency result is “inactive”.
The same measure for `NC(CS)C(=O)O` (stereo not given): “inactive”; for `Cc1cccn2c(=O)c(-c3nnn[nH]3)cnc12`: “inactive”.
As for `CC1=C(C(=O)OC(C)C)C(c2cccc([N+](=O)[O-])c2)C(C(=O)OC2CN(C(c3ccccc3)c3ccccc3)C2)=C(N)N1` (stereo not given), the Potency result was “inactive”.
